Laboratory results reported in paper PMC5540273 (PLoS ONE, 2017).

What was measured:
Settings in all cases: concentration: 1 μM, replicates: in singlicate; n = 1
CDK4-cyclinD1 = test system: CDK4-cyclinD1
CDK4-cyclinD3 = test system: CDK4-cyclinD3
CDK4 = test system: CDK4
CDK5 = test system: CDK5
CDK7 = test system: CDK7
CDK8 = test system: CDK8
CDK9 = test system: CDK9
CDKL1 = test system: CDKL1
CDKL2 = test system: CDKL2
CDKL3 = test system: CDKL3
CDKL5 = test system: CDKL5
CHEK1 = test system: CHEK1
CHEK2 = test system: CHEK2
CIT = test system: CIT
CLK1 = test system: CLK1
CLK2 = test system: CLK2
CLK3 = test system: CLK3
CLK4 = test system: CLK4
CSF1R-autoinhibited = test system: CSF1R-autoinhibited
CSF1R = test system: CSF1R
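Further: KINOMEscan kinase panel screen.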

Structure (SMILES) | %Inh (CDK4-cyclinD1) | %Inh (CDK4-cyclinD3) | %Inh (CDK4) | %Inh (CDK5) | %Inh (CDK7) | %Inh (CDK8) | %Inh (CDK9) | %Inh (CDKL1) | %Inh (CDKL2) | %Inh (CDKL3) | %Inh (CDKL5) | %Inh (CHEK1) | %Inh (CHEK2) | %Inh (CIT) | %Inh (CLK1) | %Inh (CLK2) | %Inh (CLK3) | %Inh (CLK4) | %Inh (CSF1R-autoinhibited) | %Inh (CSF1R)
CN1c2ccc(-c3ccc(C(N)=O)cc3)cc2-c2[nH]ncc2S1(=O)=O | 27% | 0% | 0% | 0% | 0% | 28% | 0% | 22% | 31% | 0% | 0% | 0% | 49% | 0% | 25% | 70% | 0% | 15% | 17% | 0%
COC(=O)c1cccc(NC(=O)NC2CCN(c3ccnc(Nc4ccc(F)cc4)n3)C2)c1 (stereo not shown) [GSK1379725] | 0% | 0% | 6% | 0% | 0% | 41% | 0% | 0% | 82% | 0% | 7% | 0% | 0% | 12% | 10% | 0% | 0% | 10% | 0% | 2%
COc1cccc(C2=C(Nc3cc(Cl)c(O)c(Cl)c3)C(=O)NC2=O)c1 [SB-390767] | 0% | 0% | 0% | 5% | 0% | 0% | 0% | 1% | 20% | 0% | 0% | 100% | 0% | 7% | 46% | 0% | 14% | 15% | 0% | 0%
Fc1ccc(-c2nc[nH]c2-c2ccncc2)cc1 [SB-217360] | 0% | 0% | 15% | 0% | 0% | 38% | 0% | 12% | 16% | 2% | 2% | 0% | 16% | 93.7% | 5% | 10% | 10% | 0% | 0% | 0%
Cc1c(Cn2c(C)c(C)n3c(=O)cc(N4CCOCC4)nc23)cccc1C(F)(F)F [GSK2328680] | 0% | 0% | 0% | 0% | 0% | 34% | 0% | 100% | 6% | 0% | 0% | 0% | 8% | 19% | 22% | 0% | 6% | 21% | 14% | 0%
COC(=O)C(NC(=O)NC1CCN(c2ccnc(Nc3ccc(F)cc3)n2)C1)c1ccccc1 (stereo not shown) [GSK1379712] | 20% | 4% | 29% | 1% | 14% | 58% | 18% | 0% | 10% | 0% | 3% | 3% | 37% | 0% | 9% | 0% | 0% | 0% | 34% | 5%
COc1ccc(Nc2nccc(N3CCC(NC(=O)C(C)c4ccc(Cl)cc4)CC3)n2)cc1 (stereo not shown) [GSK1379812] | 0% | 0% | 33% | 0% | 0% | 20% | 0% | 4% | 0% | 0% | 100% | 0% | 0% | 9% | 13% | 11% | 0% | 9% | 0% | 0%
COc1cccc(CNC(=O)NC2CCN(c3ccnc(Nc4ccc(F)cc4)n3)C2)c1 (stereo not shown) [GSK1379723] | 0% | 15% | 0% | 0% | 0% | 0% | 0% | 0% | 39% | 0% | 6% | 5% | 0% | 19% | 19% | 0% | 0% | 8% | 10% | 2%
CC(=O)c1c(C)c2cnc(Nc3ccc(N4CCNCC4)cn3)nc2n(C2CCCC2)c1=O | 96.6% | 98.5% | 21% | 0% | 27% | 0% | 2% | 0% | 0% | 6% | 0% | 0% | 16% | 3% | 23% | 0% | 100% | 13% | 7% | 7%
COc1ccc(-c2coc3ccc(-c4nnc(C)o4)cc23)cc1 | 0% | 0% | 0% | 0% | 0% | 0% | 0% | 24% | 0% | 0% | 51% | 0% | 13% | 16% | 3% | 22% | 0% | 27% | 7% | 9%
Cc1ccc(NC(=O)Nc2ccccc2)cc1-c1ccc(C(=O)Nc2ccncc2)cc1 [GSK1398471] | 0% | 0% | 0% | 0% | 0% | 0% | 0% | 0% | 23% | 1% | 11% | 0% | 0% | 93% | 20% | 0% | 7% | 14% | 0% | 84%
